# Paper PMC5540273 (PLoS ONE, 2017)
# System: T1, ERK1
# T1 construct: gene MAPK3
# Conditions: concentration: 1 μM,replicates: in singlicate; n = 1
# 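Further: KINOMEscan kinase panel screen.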
row,SMILES,%Inh [%]
1,COc1ccc(Nc2nccc(N3CCC(NC(=O)c4cccc(C#N)c4)C3)n2)cc1 (stereo not shown) [GSK1379730],1
2,C[C@@H](Oc1cc(-n2cnc3cc(-c4cnn(C)c4)ccc32)sc1C(N)=O)c1ccccc1Cl [GSK580432],0
3,O=C(Nc1n[nH]c2cc(-c3ccco3)ccc12)C1CC1 [SB-737447],0
4,COC(=O)Nc1nc2cc(Oc3ccc(NC(=O)Nc4cc(C(F)(F)F)ccc4Cl)cc3)ccc2[nH]1.Cl [GW697465],0
5,Cc1cccc2c(-c3ccncc3)c(-c3ccc(F)cc3)nn12.Cl [GW461487],0
6,O=c1[nH]cc(-c2ccc(O)cc2)c2sc(-c3ccncc3)cc12 [GSK1033723],0
7,COc1cccc(CNC(=O)NC2CCN(c3ccnc(Nc4cc(OC)c(OC)c(OC)c4)n3)C2)c1 (stereo not shown) [GSK1379765],0
8,COc1cccc(OC)c1C(=O)Nc1cccc(-c2nn3ccccc3c2-c2ccnc(Nc3cccc(F)c3)n2)c1 [GSK361065],1
9,CC(=O)Nc1nc2cnc(Nc3cc(NC(=O)c4cccc(CC(C)(C)C#N)c4)ccc3C)nc2s1,1
10,CC(C)S(=O)(=O)N1CCN(Cc2ccc3c(c2)nc(NC(=O)c2ccsc2)n3C[C@H](O)c2ccccc2)CC1 [GW635815],0
11,Cc1ccc(Nc2ccnc(Nc3ccc4c(c3)CS(=O)(=O)C4)n2)cc1O.Cl [GW579362],0
12,Cc1nnc(-c2ccc3occ(-c4ccc(S(C)=O)cc4)c3n2)o1 (stereo not shown),0
13,O=C(Nc1cccc(C(F)(F)F)c1)c1cccc(Oc2ccc3nccn3n2)c1,7
14,CCCC(=O)Nc1n[nH]c2ncccc12 [SB-601436],0
15,C[C@@H]1CNc2c(sc3ccc4nc(-c5ccc(O)cc5)ccc4c23)C(=O)N1,0
16,COC(=O)c1cccc(NC(=O)NC2CCN(c3ccnc(NCc4ccc(F)cc4)n3)CC2)c1 [GSK1379860],0
17,CC(=O)Nc1ccc(-c2cc3ncnc(SCC(=O)O)c3s2)cc1,0
18,NC(=O)c1ccc(-c2cc3ncnc(SCC(=O)O)c3s2)cc1,0
19,C[C@@H]1CCN(C(=O)N2CCCC2)C[C@@H]1N(C)c1ncnc2[nH]ccc12,0

row,SMILES,%Inh [%]
1,CCn1c(-c2nonc2N)nc2cncc(Br)c21 [SB-738004],0
2,Cc1ccc(CC(=O)N2CCc3cc(-c4cn(C)c5ncnc(N)c45)ccc32)cc1 [GSK2634758],12
3,Nc1nccc(-c2ccc3c(N)n[nH]c3c2)n1 [GSK1034945],0
4,COc1cccc(C2=C(Nc3cccc(Cl)c3)C(=O)NC2=O)c1 [SB-341556],3
5,Cc1n[nH]c2cc(Nc3ccnc(Nc4cccc(CN5CCOCC5)c4)n3)ccc12 [GW682569],0
6,Cl.Cl.NC[C@H](CC1CCCCC1)NC(=O)c1ccc(-c2ccnc3[nH]ccc23)s1 [GSK1581428],18
7,COc1cc2c(Nc3ccc(NC(=O)c4ccccc4)cc3)ncnc2cc1OCCCN1CCOCC1 [GSK301329],4
8,C[C@@H](Oc1cc(-n2cnc3ccc(-c4ccncc4)cc32)sc1C(N)=O)c1ccccc1Cl [GSK483724],5
9,NC(=O)Nc1sc(-c2ccc(F)cc2)cc1C(N)=O [GW789449],0
10,CN(c1ccc2c(c1)nc(NCc1ccc(F)cc1)n2C)c1ccnc(Nc2ccc(CS(C)(=O)=O)cc2)n1.Cl [GW813244],3
11,c1ccc(Oc2ccc(Nc3ccnc4ccc(-c5ccccn5)cc34)cc2)cc1 [GW407034],0
12,CS(=O)c1ccc(-c2coc3ccc(-c4n[nH]c(=O)o4)cc23)cc1 (stereo not shown),7
13,CCN1CCN(CCCC(=O)Nc2n[nH]c3nc(-c4ccc(O)cc4)c(Br)cc23)CC1 [SB-731579],0
14,CC(=O)c1c(-c2ccncc2)[nH]c(-c2ccncc2)c1C [GW493036],3
15,CSc1nccc(-c2c(-c3ccc(F)cc3)ncn2CCCN2CCOCC2)n1.Cl [SB-217146],0
16,CN1CCN(CCNc2nc3cc(Oc4ccc(NC(=O)Nc5cc(C(F)(F)F)ccc5F)cc4)ccc3[nH]2)CC1.Cl.Cl [GW768504],0
17,C[C@@H](Oc1cc(-n2cnc3cc(-c4ccncc4)ccc32)sc1C(N)=O)c1ccccc1Cl [GSK479719],0
18,O=C(Nc1cccc(Oc2ccc3nccn3n2)c1)Nc1cccc(C(F)(F)F)c1,0
